Laboratory results published in PubChem BioAssay AID488922 (Johns Hopkins Ion Channel Center, 2010).
Hit rate of the full screen: of about 310,000 compounds, about 3,800 (1.2%) were called active.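 Rule for the calls: active = ratio B-score over 3 SD below the library mean, with starting fluorescence within 5 SD of its mean; inactive = the rest, inconclusive results apart.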 The sample as a whole holds a higher share of actives than the screen did.

Biological target: Potassium channel subfamily K member 9 (Homo sapiens) (UniProt Q9NPC2)
Sequence (Q9NPC2 whole entry, looked up): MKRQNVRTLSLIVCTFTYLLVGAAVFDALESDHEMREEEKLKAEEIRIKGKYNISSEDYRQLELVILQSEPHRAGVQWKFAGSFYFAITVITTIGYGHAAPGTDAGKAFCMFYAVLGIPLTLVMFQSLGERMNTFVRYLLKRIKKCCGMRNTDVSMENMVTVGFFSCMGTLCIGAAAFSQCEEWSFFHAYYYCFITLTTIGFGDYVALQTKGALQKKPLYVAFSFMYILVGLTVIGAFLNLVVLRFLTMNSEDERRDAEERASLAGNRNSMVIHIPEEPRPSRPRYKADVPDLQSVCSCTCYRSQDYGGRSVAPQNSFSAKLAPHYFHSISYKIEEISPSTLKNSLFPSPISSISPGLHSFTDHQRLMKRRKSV
Test: blockers of human TASK-3 (KCNK9) channel – HEK293 cells, thallium flux, primary screen (AID 488922);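 for B-score: negative B-score means less thallium flux so channel inhibition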
Conditions: HEK293 KCNK9, FluxOR thallium flux fluorescence, at 10 µM; hits give low values

B-score, active:
CCC1=NN(C(=O)Cc2ccc([N+](=O)[O-])cc2)C(O)(c2ccc(Br)cc2)C1 (stereo unspecified) -9.93, O=C(CSc1nc(-c2ccccc2)cs1)Nc1cccc([N+](=O)[O-])c1 -7.08, CCOC(=O)c1cc2sccc2n1Cc1ccc(C#N)cc1 -12.8, COc1cccc(COc2ccc(N(C)S(=O)(=O)c3ccccc3)cc2)c1 -14.1, COc1ccc(C)cc1NC(=O)C(Sc1ccccc1)c1ccccc1 (stereo unspecified) -8.19, O=C(Nc1ccc(Cl)c(Cl)c1)N1CC=C(c2ccccc2)CC1 -8.34, CCC(C)(C)n1nnnc1C(c1cccs1)N1CCN(c2nc3ccccc3s2)CC1 (stereo unspecified) -9.04, Cn1nc(-c2ccccc2)c(-c2nc(-c3ccc(Cl)cc3)no2)c1Cl -7.35, O=C(Nn1c(SCc2ccc([N+](=O)[O-])cc2)nc2ccccc2c1=O)c1ccc(F)cc1 -8.82, COc1ccccc1C(c1nnnn1C(C)(C)C)N1CCN(Cc2ccccc2)CC1 (stereo unspecified) -21.5, Cc1ccc(NC(=O)c2cc([N+](=O)[O-])ccc2Cl)c(O)c1 -10.2, Cc1nn(CC(=O)Nc2nc3ccccc3s2)c(C)c1[N+](=O)[O-] -10.4, O=C(COc1ccc(Cl)cc1Cl)N/N=C/c1ccccn1 -9.19

B-score, inactive:
CN(CC(=O)Nc1ccc(F)cc1)CC(=O)Nc1ccc(Cl)c(S(=O)(=O)N2CCOCC2)c1, COc1ccc(C2(CNC(=O)C(c3ccccc3)c3ccccc3)CCOCC2)cc1OC, COc1cc(C)nc(N2CCCC(C(=O)NCC(C)C)C2)n1 (stereo unspecified), Cc1ccc2oc(C(=O)N3CCN(C)C[C@@H]3C(C)C)c(C)c2c1, O=C(Nc1ccc(Br)cc1)c1cccc(NC(=O)C2C3CC4OC(=O)C2C4C3)c1 (stereo unspecified), COc1ccc(-c2csc(NC(=O)COC(=O)c3ccc(Br)o3)n2)cc1, C=CCSc1nc(Cc2ccc(Cl)cc2)nc2ccccc12, CC(C)(C)NC(=O)Cn1c(SCC(=O)Nc2nccs2)nc2ccccc21, Cc1noc(C)c1C(=O)Nc1ccccn1, COc1ccc(NC(=O)C(=O)NCC(=O)Nc2cccc(C(F)(F)F)c2)cc1, CC(=O)Nc1ccc(SCC(=O)Nc2ccccc2Oc2ccccc2)cc1, Cc1ccc(C(=O)OCC(=O)N2CC(C)CC(C)C2)cc1S(=O)(=O)N1CCCCC1 (stereo unspecified), CC(C)CC(CO)N1CCN(C(=O)c2ccc(Cl)cc2Cl)CCC1=O (stereo unspecified), Cc1c(C(=O)NC2CCCCC2)oc2ccccc12, CCOc1ccccc1N1CCN(C(=S)Nc2ccc(S(N)(=O)=O)cc2)CC1, OCC[C@H]1C[C@H](O)[C@@H](O)[C@]2(CCCCO2)O1, COc1ccc(CNS(=O)(=O)c2ccc(NC(=O)N3CCCCC3)cc2)cc1, CCC(c1nnnn1Cc1ccco1)N(Cc1cc2cc(OC)ccc2[nH]c1=O)C1CCCCC1 (stereo unspecified), CC(C)C(c1nnnn1CCc1ccccc1)N1CCN(C(=O)c2ccco2)CC1 (stereo unspecified), O=C(C1CC1)N1CCN=C1SCc1ccc(Cl)cc1, CC1(C)CC(=O)c2c(n(S(=O)(=O)c3ccccc3)c3ccc(NS(=O)(=O)c4ccccc4)cc23)C1, Cc1ccc(S(=O)(=O)Cc2cc(-c3ccc(Cl)cc3)no2)cc1, Cc1cc(C)c(S(=O)(=O)N(C)CC(=O)NCC2CCCO2)c(C)c1 (stereo unspecified), CCOC(=O)Cc1csc(SCC(=O)NC(C)C23CC4CC(CC(C4)C2)C3)n1 (stereo unspecified), COc1ccc(CNC(=O)C2CCCC2)cc1, COc1ccccc1C1SCCN1C(=O)c1ccc([N+](=O)[O-])cc1 (stereo unspecified), O=C(Nc1ccccc1N1CCCC1)c1ccc2ccccc2c1, COc1cc(C(=O)NCc2cc3cc(Cl)ccc3n2C)cc(OC)c1OC, O=C(Cc1ccc2c(c1)CCCC2)Nc1ccccc1Cl, O=C(c1cc(Cl)cc(Cl)c1)N1CCC(=O)N(C(COCc2ccccc2)Cc2ccccc2)CC1 (stereo unspecified), COc1ccc(NC(=O)CN(C)C(=O)CC2CCCCC2)cc1, O=C(NCCc1ccc(Cl)cc1Cl)c1cc([N+](=O)[O-])c[nH]c1=O, CCC(C)(C)n1nnnc1C(c1ccc(OC)c(OC)c1)N1CCN(C(=O)c2ccco2)CC1 (stereo unspecified), Cn1c(=O)n(C)c2cc(C(=O)Nc3ccc(Br)cc3)ccc21, CN(C)c1ccc(NC(=O)c2ccncc2)c2ccccc12, N#C/C=C/N1CCN(Cc2ccc3c(c2)OCO3)CC1, O=S(=O)(Cc1nnnn1-c1ccc(Br)cc1)c1ccc(F)cc1, Cc1ccc(CSc2nsc(C)c2C#N)cc1, CC1CCCN(CCCNC(=O)CN2C(=O)COc3ccc(S(=O)(=O)N4CCOCC4)cc32)C1 (stereo unspecified), Cc1ccc(C(C[N+](=O)[O-])c2c(C)cc3ccccn23)cc1 (stereo unspecified), Cc1ccc(OCCNC(=O)CN2C(=O)NC3(CCCC3)C2=O)cc1, COc1ccc(-c2[nH]ncc2/C=N/NC(=O)c2cc(Br)ccc2O)c(OC)c1, Fc1ccccc1C(c1nnnn1Cc1ccc2c(c1)OCO2)N1CCN(Cc2ccccc2)CC1 (stereo unspecified), CCn1ccnc1CNC(=O)CC1C(=O)NCCN1Cc1ccc(F)cc1Cl (stereo unspecified), Clc1ccc(-c2ncc3ccccn23)c(Cl)c1, Cc1nn(Cc2ccccc2Cl)c(C)c1NC(=O)Cn1nc([N+](=O)[O-])c(Cl)c1C, COn1c(-c2ccc(Cl)cc2Cl)nc2ncccc21, CCCCn1c(N)c(N(CC(C)C)C(=O)c2cccc(S(=O)(=O)N3CCN(C(C)=O)CC3)c2)c(=O)[nH]c1=O, COc1ccc(C2=NS(=O)(=O)N(C)C(C(=O)N3CCCCC3)=C2)cc1, CC(C)(C)NC(=O)COC(=O)c1cc(Br)ccc1Cl, COc1cc(C(=S)N2CCOCC2)cc(OC)c1OC(=O)c1cc([N+](=O)[O-])cc([N+](=O)[O-])c1, O=C(CSc1nnc(-c2cccnc2)n1Cc1ccco1)c1ccc(Cl)c(Cl)c1, Cc1cccc(C(=O)Nc2ccc(C(=O)N/N=C/c3cccc(C)n3)cc2)c1
